Assay results as given in PubChem BioAssay (NCI).
About 83,000 compounds went through this panel and 20% of them were active in at least one assay; those are over-represented in the sample as a whole.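 For each line, cells grew in 96-well plates with the test compound present at a single concentration for 48 hours.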 Unmarked numbers belong to inactive results. Active and inactive are the calls of the source. The calls were made as follows: active = growth percent below 10; inactive = the rest.

System: MDA-MB-231 breast
Test: NCI-60 one-dose screen, 48 h (100 = growth as untreated, 0 = no growth, -100 = all killed)
Conditions: 10 µM unless noted

Compound | growth
Cn1c2ccccc2c2c3c(c4c5cc(Br)ccc5n(C)c4c21)C(=O)N(O)C3=O | -32% (active)
c1ccc2cc(Cn3cc(CSc4nc5ccccc5s4)nn3)ccc2c1 | 89.3%
COCCn1cc(-c2nc(-c3cc4cccnc4n3C)cs2)c2ccccc21 | 37.1%
COc1ccc(C2[C@@H](Cl)C(=O)N2c2cc(OC)c(OC)c(OC)c2)cc1Cl (stereo not given in full) | 33.5%
N#Cc1nn(-c2cc(=O)[nH]c3ccc(Br)cc23)c(N)c1C#N | 85.3%
CC1=C2CC/C(C)=C/CC[C@]3(C)O[C@H]3CC/C(C)=C/[C@H]2OC1 | 96.5%
CN(C)CCCn1c2c(c3cnccc3c1=O)C(=O)c1ccccc1-2 | 0.187% (active)
CN1CCOCCN(C)Cc2ccc3ccc(cc3c2)CN(C)CCOCCN(C)Cc2ccc3ccc(cc3c2)C1 | 70.8%
COc1ccc2c(O)c(/C=C3\N=Nc4ncccc43)oc2c1C[C@@H]1CCNC[C@H]1F | -40% (active)
COc1cc(/C=C2\C(=O)N(CCCOc3cc(O)c4c(=O)cc(-c5ccccc5)oc4c3)c3ccccc32)cc(OC)c1O | 97.5%
Cc1ccc(S(=O)(=O)c2nc(-c3ccccc3)oc2SCC(N)=O)cc1 | 104%
C=CN(C(=O)N1CCN(c2cc3c(cc2F)c(=O)c(C(=O)O)cn3C2CC2)CC1)c1nc(-c2ccccc2)cs1 | 90.4%
Cc1ccc(NC(=O)c2sc3nc(C)c(C(O)c4ccccc4)cc3c2N)cc1 (stereo not given) | 15.9%
Nc1c(Br)cc2c(c1Br)Cc1cc([N+](=O)[O-])ccc1-2 | 90.6%
Cn1cc(-c2nc3c(F)cc4[nH]ncc4c3c3c2CCCC3)c(C(F)(F)F)n1 | 48.9%
CCCCCc1ccc(S(=O)(=O)Nc2ccc3nc(N)oc3c2)cc1 | 64.3%
Nc1ncnc2c1N=C(c1ccc(F)cc1)CC(c1cccc(Nc3ccnc4cc(Cl)ccc34)c1)N2 (stereo not given) | 75.2%
CCOC(=O)c1[nH]cc2c1CCc1sc(Nc3ccccn3)nc1-2 | 82.3%
C=C(C)[C@@H]1CC[C@]2(CO)CC[C@]3(C)[C@H](CC[C@@H]4[C@@](C)(CCCN)[C@H](C(=C)C)CC[C@]43C)[C@@H]12 | -96.3% (active)
CCN1C(=O)N(c2ccccc2)C2NC(=S)N(/N=C/C=C/c3ccccc3OC)C21 (stereo not given) | 16.7%

Compound | growth
CN1c2ccccc2S(=O)(=O)n2c(SCC(=O)Nc3nc4ccc(F)cc4s3)nnc21 | 103%
Clc1ccc(Nc2nnc(CNc3ccccc3)c3ccccc23)cc1 | 19.9%
N#C/C(=C\c1ccc(-c2cccc(Cl)c2)o1)C(=O)Nc1ncc(Cc2ccc(Cl)cc2)s1 | 34.1%
CN(C)CCC(CCN(C)C)(C(=O)O)c1ccccc1 | 97.2%
CC1(C)CC[C@]23CC[C@]4(C)[C@H](CC[C@@H]5[C@@]6(C)C/C(=C/O)C(=O)C(C)(C)[C@@H]6CC[C@]54C)[C@H]2[C@H]1OC3 | 97.6%
CN(C)C1CN(C(=O)c2cc(-c3ccc4ncnc(N5CCc6cc(F)c(Cl)cc65)c4c3)cnc2N)C1 | 27.8%
Cc1[nH]n(-c2cccc(Cl)c2)c(=O)c1/C=C1\C=c2ccccc2=CC1=O | 4.08% (active)
COCCn1cc(-c2csc(-c3c[nH]c4ccccc34)n2)c2cccnc21 | 35%
COC(=O)c1c2c(c[n+]([O-])c1C)C(=O)C=C(NCc1ccccc1)C2=O | -17.7% (active)
ClC(Cl)c1nc(-c2ccccc2)n2nc(-c3ccccc3)cc2n1 | 2.2% (active)
CN(C)c1ccc([C@@H](C(=O)Nc2cccc([N+](=O)[O-])c2)N(C(=O)c2cc3ccccc3[nH]2)c2cccc([N+](=O)[O-])c2)cc1 | 96.5%
CC(C)(Sc1cc(C(C)(C)C)c(O)c(C(C)(C)C)c1)Sc1cc(C(C)(C)C)c(OC(=O)CCC(=O)O)c(C(C)(C)C)c1 | 58.3%
COc1cc(C=C2C(=O)NC(=S)NC2=O)cc(CN2CCCC2)c1O | 111%
Cc1cc(C)c2c(c1)N(C)c1ncnc(-n3c(C)nc4cc(C)ccc43)c1CC2C (stereo not given) | 61.2%
Brc1ccc(Nc2nc(Nc3cnc4ccccc4c3)c3[nH]cnc3n2)cc1 | 53.8%
COc1cc(C[C@H]2COc3cc(O)cc(O)c3C2=O)ccc1O | 55.3%
CC(=O)c1c(Nc2cccc(F)c2)[nH]c2c(Cl)cc(Cl)c(Cl)c2c1=O | -3.57% (active)
COC12C=C/C(=C(/C(=O)OCc3csc(SC)n3)C(=O)CCCCCCCCC3(OC)C=C/C(=C(/C(=O)OCc4cnc(SC)s4)C(=O)CCCCCCCC1)O3)O2 (stereo not given) | 19.1%
COC12C=C/C(=C(/C(=O)OCCSc3ccnn3C)C(=O)CCCCCCCCC3(OC)C=C/C(=C(/C(=O)OCCSc4ccnn4C)C(=O)CCCCCCCC1)O3)O2 | -11% (active)
O=C(/C=C/C12c3ccccc3C(c3ccccc31)C1C(=O)NC(=O)C12)c1ccco1 (stereo not given) | 40.3%
